The results in this text go back to ChEMBL document CHEMBL3988442, “University of Dundee, Small-Polar-MMV Screening Library” (2021).

For part of these data: Entries with a potency or affinity are not part of this list.

Common to all, as to parameters: scale not given: direction of the effect not stated beside the values
Assay [1] has as its target Protein translocase subunit SecA (Escherichia coli (strain K12)) (UniProt P10408). Put plainly: Assay to Identify E. coli SecA ATPase Inhibitors. Format: functional. Particulars: 30 µM.
Assay [2] deals with T1, Ubiquitin-activating enzyme e1, putative (Leishmania donovani (strain BPK282A1)) (UniProt E9BSI1).
T1 sequence (whole entry): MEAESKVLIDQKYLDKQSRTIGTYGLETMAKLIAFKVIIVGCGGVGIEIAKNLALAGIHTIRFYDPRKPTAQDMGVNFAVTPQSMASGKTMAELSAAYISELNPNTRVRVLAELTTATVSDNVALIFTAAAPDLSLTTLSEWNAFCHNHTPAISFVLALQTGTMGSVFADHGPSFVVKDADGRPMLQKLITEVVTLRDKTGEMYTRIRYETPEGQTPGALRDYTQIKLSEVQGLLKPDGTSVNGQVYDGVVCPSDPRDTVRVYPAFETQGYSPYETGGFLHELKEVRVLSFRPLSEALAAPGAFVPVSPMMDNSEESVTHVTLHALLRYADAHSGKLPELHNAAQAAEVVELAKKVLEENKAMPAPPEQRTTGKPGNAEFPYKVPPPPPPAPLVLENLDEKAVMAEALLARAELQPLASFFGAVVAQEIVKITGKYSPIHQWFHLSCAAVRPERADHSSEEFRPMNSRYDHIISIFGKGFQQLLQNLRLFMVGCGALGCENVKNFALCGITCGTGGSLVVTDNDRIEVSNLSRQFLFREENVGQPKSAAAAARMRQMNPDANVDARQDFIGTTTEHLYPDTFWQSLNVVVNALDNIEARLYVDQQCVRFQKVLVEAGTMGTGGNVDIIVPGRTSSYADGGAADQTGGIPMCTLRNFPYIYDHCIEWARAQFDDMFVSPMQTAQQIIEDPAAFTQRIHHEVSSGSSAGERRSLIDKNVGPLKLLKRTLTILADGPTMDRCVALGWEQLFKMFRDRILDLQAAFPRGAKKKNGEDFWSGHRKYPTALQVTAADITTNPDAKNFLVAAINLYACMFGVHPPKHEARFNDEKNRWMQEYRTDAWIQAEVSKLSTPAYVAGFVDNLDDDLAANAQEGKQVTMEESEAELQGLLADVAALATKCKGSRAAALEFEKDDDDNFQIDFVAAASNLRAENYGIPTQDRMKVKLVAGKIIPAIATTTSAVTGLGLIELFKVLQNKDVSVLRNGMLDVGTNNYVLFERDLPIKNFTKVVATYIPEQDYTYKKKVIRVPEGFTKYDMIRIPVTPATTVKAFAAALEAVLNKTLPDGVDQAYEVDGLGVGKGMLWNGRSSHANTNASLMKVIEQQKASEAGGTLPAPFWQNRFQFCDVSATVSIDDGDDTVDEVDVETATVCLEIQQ
Put plainly: Leishmania donovani Ubiquitin Activating Enzyme (LdE1). In kind it is functional. Particulars: 30 µM.

Assay [3] deals with Sialic acid-binding Ig-like lectin 9 (Homo sapiens) (UniProt Q9Y336). Put plainly: Hs-Siglec9 ALPHAscreen SOP 20170721. Particulars: 10 µM. (In general: Bead proximity is the source of the signal in Alpha formats.)
The next assay relates to Trypanosoma cruzi. Put plainly: Trypanosoma cruzi phosphomannomutase and mannose-1-phosphate guanylyltransferase assay. In kind it is functional. Particulars: 10 µM.
For assay [4], the target named is T2, Arginase-2, mitochondrial (Homo sapiens) (UniProt P78540).
T2 sequence (whole entry): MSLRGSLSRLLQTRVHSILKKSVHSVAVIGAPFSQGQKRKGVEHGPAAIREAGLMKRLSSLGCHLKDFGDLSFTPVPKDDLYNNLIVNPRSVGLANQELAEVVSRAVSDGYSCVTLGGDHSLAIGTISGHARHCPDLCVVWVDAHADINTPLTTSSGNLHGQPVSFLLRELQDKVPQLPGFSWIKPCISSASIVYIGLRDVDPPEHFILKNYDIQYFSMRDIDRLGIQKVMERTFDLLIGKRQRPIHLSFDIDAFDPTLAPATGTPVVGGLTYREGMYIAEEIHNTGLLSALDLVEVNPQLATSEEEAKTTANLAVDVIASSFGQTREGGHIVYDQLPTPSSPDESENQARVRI
Put plainly: in vitro enzyme assay to detect the production of urea directly proportional to the activity of Arginase II. Further: in the data most compounds retested in dose-response had high values. In kind it is functional. Particulars: 33.3 µM.

Assay [5] addresses T3, Proteasome subunit beta (Trypanosoma cruzi) (UniProt O96673).
T3 sequence (whole entry): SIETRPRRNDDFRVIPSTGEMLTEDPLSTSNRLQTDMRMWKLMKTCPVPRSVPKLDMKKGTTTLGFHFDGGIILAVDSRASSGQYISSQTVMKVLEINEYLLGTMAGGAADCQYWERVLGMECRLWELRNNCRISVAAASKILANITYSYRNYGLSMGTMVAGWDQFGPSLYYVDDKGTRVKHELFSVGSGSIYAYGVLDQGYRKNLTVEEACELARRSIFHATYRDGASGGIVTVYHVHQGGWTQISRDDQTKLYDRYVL
Put plainly: Trypanosoma cruzi proteasome chymotrypsin-like activity (TcProtChymo) assay. Further: in the data most compounds retested in dose-response had high values. Format: functional. Particulars: 9.37 µM.

The species named for the next assay is Homo sapiens. Put plainly: To identify inhibition of the IFN signalling (Jak-Stat) pathway via expression of an eGFP reporter gene under the control of an IFN-stimulated response element (ISRE) containing MxA promoter. In kind it is functional. Particulars: 30 µM.
In assay [6] the target is T4, Tyrosyl-tRNA synthetase, putative (Trypanosoma cruzi (strain CL Brener)) (UniProt Q4DSP6).
T4 sequence (whole entry): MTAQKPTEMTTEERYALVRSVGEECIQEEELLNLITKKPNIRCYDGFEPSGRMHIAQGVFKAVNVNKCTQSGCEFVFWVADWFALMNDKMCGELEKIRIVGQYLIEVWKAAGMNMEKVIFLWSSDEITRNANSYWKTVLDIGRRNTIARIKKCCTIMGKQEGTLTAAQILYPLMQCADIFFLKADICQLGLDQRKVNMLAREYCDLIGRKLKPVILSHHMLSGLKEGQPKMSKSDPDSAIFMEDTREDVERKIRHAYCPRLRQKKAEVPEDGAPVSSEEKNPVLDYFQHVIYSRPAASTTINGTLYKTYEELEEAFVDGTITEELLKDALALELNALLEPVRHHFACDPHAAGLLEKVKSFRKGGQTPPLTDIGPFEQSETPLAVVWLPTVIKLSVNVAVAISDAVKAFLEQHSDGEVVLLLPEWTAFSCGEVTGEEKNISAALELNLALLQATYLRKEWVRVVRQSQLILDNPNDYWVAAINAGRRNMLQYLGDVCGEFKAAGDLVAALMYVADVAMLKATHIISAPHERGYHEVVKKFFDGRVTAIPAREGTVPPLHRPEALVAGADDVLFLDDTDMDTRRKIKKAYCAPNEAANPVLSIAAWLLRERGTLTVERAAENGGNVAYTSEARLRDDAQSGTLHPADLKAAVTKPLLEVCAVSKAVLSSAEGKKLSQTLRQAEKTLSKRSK
Description: Trypanosoma cruzi tyrosyl tRNA synthetase (TcYRS) _High Tyrosine SOP. Further: in the data most compounds retested in dose-response had high values. Format: functional. Particulars: 30 µM.

Assay [7] has as its target T4, Tyrosyl-tRNA synthetase, putative (Trypanosoma cruzi (strain CL Brener)). Put plainly: Trypanosoma cruzi tyrosyl tRNA synthetase (TcYRS) SOP. Particulars: 30 µM. Format: functional.
For assay [8], the target named is Chromo domain-containing protein 1 (Saccharomyces cerevisiae (strain ATCC 204508 / S288c) (Baker's yeast)) (UniProt P32657). Description: ScCHD-1 Enzyme Inhibition Assay. Further: in the data most compounds retested in dose-response had high values. Format: functional. Particulars: 30 µM.
Sequence of Chromo domain-containing protein 1 (Saccharomyces cerevisiae (strain ATCC 204508 / S288c) (Baker's yeast)) (P32657 whole entry, the tested form may be a part): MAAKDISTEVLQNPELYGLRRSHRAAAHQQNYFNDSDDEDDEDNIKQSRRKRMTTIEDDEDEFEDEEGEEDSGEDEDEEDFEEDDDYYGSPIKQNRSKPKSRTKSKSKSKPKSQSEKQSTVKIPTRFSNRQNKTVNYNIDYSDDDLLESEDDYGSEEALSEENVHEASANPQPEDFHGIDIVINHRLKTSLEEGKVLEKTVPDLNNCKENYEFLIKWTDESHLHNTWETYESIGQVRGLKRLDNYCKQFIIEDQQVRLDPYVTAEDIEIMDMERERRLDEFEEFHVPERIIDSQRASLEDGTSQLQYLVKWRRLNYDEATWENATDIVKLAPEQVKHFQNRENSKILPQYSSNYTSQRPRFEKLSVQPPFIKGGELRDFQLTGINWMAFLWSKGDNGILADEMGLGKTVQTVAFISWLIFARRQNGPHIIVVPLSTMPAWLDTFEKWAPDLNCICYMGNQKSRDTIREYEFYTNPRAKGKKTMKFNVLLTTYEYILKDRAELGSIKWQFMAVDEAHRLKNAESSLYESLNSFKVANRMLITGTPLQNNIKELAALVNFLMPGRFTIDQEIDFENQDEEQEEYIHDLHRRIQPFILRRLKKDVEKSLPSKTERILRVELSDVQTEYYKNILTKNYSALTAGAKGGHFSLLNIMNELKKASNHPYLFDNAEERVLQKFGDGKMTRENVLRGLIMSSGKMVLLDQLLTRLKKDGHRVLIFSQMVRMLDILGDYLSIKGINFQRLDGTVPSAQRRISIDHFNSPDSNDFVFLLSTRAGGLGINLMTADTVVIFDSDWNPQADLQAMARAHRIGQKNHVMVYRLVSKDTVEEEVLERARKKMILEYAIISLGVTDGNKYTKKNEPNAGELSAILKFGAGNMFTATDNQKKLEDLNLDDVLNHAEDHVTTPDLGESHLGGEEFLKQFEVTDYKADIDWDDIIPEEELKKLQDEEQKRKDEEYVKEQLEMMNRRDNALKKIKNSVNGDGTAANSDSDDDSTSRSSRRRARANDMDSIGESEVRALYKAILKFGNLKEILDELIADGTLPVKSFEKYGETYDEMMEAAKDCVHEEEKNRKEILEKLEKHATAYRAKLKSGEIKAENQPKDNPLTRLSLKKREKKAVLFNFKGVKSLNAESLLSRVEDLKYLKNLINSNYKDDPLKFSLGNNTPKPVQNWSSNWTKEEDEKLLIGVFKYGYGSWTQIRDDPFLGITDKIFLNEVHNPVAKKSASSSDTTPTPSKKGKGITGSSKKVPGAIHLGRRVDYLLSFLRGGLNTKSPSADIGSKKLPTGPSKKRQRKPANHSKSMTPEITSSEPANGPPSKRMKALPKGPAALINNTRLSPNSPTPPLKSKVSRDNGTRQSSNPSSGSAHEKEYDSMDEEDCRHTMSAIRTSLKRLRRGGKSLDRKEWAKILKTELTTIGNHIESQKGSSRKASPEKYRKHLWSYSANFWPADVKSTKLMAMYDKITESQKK

Sequence of Sialic acid-binding Ig-like lectin 9 (Homo sapiens) (Q9Y336 whole entry): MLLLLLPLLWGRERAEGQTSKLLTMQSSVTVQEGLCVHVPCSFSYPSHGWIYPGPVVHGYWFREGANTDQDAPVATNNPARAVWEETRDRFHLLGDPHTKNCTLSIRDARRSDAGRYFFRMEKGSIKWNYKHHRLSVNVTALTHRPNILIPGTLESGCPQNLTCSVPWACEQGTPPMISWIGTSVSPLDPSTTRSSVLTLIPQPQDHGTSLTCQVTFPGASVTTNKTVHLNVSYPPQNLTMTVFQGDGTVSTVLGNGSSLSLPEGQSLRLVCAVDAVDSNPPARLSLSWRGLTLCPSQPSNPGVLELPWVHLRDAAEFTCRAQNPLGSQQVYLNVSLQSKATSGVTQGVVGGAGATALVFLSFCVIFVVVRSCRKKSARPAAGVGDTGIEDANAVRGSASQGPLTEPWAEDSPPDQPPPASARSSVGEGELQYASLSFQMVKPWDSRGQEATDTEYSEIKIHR
Sequence of Protein translocase subunit SecA (Escherichia coli (strain K12)) (P10408 whole entry): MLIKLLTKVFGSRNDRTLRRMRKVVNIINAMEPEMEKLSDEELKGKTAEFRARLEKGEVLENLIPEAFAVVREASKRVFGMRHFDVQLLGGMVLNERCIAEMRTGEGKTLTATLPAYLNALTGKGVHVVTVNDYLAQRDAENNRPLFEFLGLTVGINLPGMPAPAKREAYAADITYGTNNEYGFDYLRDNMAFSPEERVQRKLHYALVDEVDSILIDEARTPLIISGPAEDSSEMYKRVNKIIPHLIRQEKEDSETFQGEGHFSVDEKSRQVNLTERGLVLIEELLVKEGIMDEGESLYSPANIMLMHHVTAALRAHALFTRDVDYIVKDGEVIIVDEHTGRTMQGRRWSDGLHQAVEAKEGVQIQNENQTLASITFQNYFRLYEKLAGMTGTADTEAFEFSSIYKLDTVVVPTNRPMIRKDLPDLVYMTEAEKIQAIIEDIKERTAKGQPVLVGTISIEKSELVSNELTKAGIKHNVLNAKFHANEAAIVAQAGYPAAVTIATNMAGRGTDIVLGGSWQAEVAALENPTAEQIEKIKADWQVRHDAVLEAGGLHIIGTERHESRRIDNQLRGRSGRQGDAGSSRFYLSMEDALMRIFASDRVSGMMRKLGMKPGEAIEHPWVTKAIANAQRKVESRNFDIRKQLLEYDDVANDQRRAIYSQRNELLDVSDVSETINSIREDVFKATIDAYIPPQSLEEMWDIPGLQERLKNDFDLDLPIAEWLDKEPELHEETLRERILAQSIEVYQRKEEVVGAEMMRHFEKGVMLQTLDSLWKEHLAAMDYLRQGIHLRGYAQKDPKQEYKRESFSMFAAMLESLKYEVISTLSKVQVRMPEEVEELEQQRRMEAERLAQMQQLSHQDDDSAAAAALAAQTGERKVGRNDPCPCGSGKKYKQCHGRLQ

As for `Cc1ccccc1N1CC2(CCN(S(=O)(=O)C3CC3)C2)CC1=O` (stereo not given), the Percent Effect is 0.787% in assay [1]; 16.9% in assay [2]; -5.74% in assay [3]; -5.07% in the assay on Trypanosoma cruzi; 4.57% in assay [4]; 17.4% in [5]. Besides, the Percent Effect in the assay listed under Homo sapiens was 11.8%; in assay [6], 3.87%; in assay [7], 10%; in assay [8], -8.76%.
`Cc1cnn(CC2CCCCN2Cc2cc(C)on2)c1` (stereo not given): the Percent Effect is -1.2% in assay [1]; 10.3% in assay [2]; 3.02% in [3]; -0.282% with Trypanosoma cruzi; -0.82% in [4]; 1.45% in [5]. Also, the Percent Effect was 8.23% in the assay listed under Homo sapiens, 1.44% in assay [6], 10.8% in assay [7] and -2.89% in assay [8].
In the case of `Cc1cnn(CC2CCCN2CC(=O)Nc2cc(C)nn2C)c1` (stereo not given), the Percent Effect in assay [1] was -2.33%; in assay [2], 5.2%; in [3], 5.19%; with Trypanosoma cruzi, 2.8%; in assay [4] it was 1.02%; in [5], -5.44%. Also, the Percent Effect was 0.341% in the assay listed under Homo sapiens, 4.9% in assay [6], 16.5% in assay [7] and -7.89% in [8].
Turning to `Cc1ccc(S(=O)(=O)N2CCOc3ccccc32)cc1C(=O)O`, the Percent Effect is -0.902% in assay [1]; -5.13% in assay [2]; -13.7% in [3]; -1.03% with Trypanosoma cruzi; 1.23% in [4]; 11.5% in assay [5]. For the same molecule, the Percent Effect in the assay listed under Homo sapiens was 1.07%; in [6], -7.18%; in [7], 6.02%; in assay [8], -6.35%.
Consider `CCC1c2ccsc2CCN1C(=O)NCCNc1ncccn1` (stereo not given), for which the Percent Effect is 0.216% in assay [1]; 15.4% in assay [2]; -5.88% in assay [3]; 6.29% with Trypanosoma cruzi; 6.15% in assay [4]; 9.3% in assay [5]. Besides, the Percent Effect in the assay listed under Homo sapiens is 10%; in assay [6], 6.22%; in assay [7], 22.9%; in assay [8], -7.01%.
With `COCC(=O)N1CC[C@@H](N2CCOCC2)[C@@H]1Cc1ccccc1`, the Percent Effect in assay [1] was -3.93%; in assay [2] it was 14.3%; in assay [3], -1.41%; in the assay with Trypanosoma cruzi it was 0.0974%; in [4], 13.8%; in assay [5] it was 22%. For the same molecule, the Percent Effect in the assay filed under Homo sapiens was -2.33%; in assay [6] it was 17.4%; in assay [7] it was 15.4%; in assay [8] it was 2.12%.
For `O=C1CCC(C(=O)NCc2nn(-c3ccccc3)c3c2CCC3)CN1` (stereo not given), the Percent Effect is -6.78% in assay [1]; 5.13% in assay [2]; -2.63% in assay [3]; -2.16% in the assay with Trypanosoma cruzi; -2.46% in assay [4]; 1.96% in assay [5]. The Percent Effect in the assay filed under Homo sapiens amounted to 22%; in [6], 1.44%; in assay [7], 6.02%; in assay [8] it was 0.942%.
For `CC(NC(=O)CCn1cncn1)c1nnc2n1CCCCC2` (stereo not given), the Percent Effect in assay [1] is -3.71%; in assay [2] it was 20.8%; in [3] it was 8.71%; in the assay on Trypanosoma cruzi, 5.04%; in [4], 10.4%; in assay [5], 1.93%. Besides, the Percent Effect in the assay filed under Homo sapiens is 17.2%; in [6], 3.92%; in [7] it was 18.8%; in [8], -8.72%.
Regarding `COc1ccc(C(C)NC(=O)Cn2ccc(=O)n(C)c2=O)cc1OC` (stereo not given), the Percent Effect in assay [1] is -2.49%; in assay [2] it was 7.79%; in assay [3], 11%; in the assay with Trypanosoma cruzi, -2.8%; in [4] it was 3.48%; in assay [5], 9.65%. The Percent Effect is 17.1% in the assay listed under Homo sapiens, 8.82% in assay [6], 18.8% in assay [7] and -4.91% in [8].
Take `O=C(c1ccc(F)cc1F)N1CC[C@H](O)[C@@H](N2CCOCC2)CC1`: the Percent Effect is -1.33% in assay [1]; 6.67% in [2]; 3.3% in [3]; -1.58% with Trypanosoma cruzi; 3.98% in assay [4]; 3.94% in [5]. Besides, the Percent Effect is 12.8% in the assay listed under Homo sapiens, 2.12% in assay [6], 7.5% in assay [7] and -18.1% in assay [8].
On to `CCC(NC(=O)CC(F)(F)F)c1ccccc1OCC(=O)N1CCCC1` (stereo not given), for which the Percent Effect was -0.84% in [1]; 15.4% in [2]; -4.51% in [3]; -0.845% in the assay on Trypanosoma cruzi; 0% in assay [4]; 13.4% in assay [5]. For the same molecule, the Percent Effect in the assay listed under Homo sapiens was -7.93%; in assay [6], 7.18%; in assay [7], 20.5%; in assay [8], -2.48%.
With `CCn1ccnc1CN1CCC(CCC(=O)Nc2ccccc2Cl)CC1`, the Percent Effect in [1] was -1.09%; in [2], 5.41%; in [3], 7.23%; in the assay on Trypanosoma cruzi, 6.89%; in assay [4] it was 12.2%; in assay [5], -1.37%. The Percent Effect in the assay filed under Homo sapiens turned out to be 10.8%; in [6], 1.6%; in assay [7] it was 7.32%; in assay [8] it was 83.4%.
